This is one part of a sample in which hits are shown more often than they occur.
U2OS ROS induce: raises reactive oxygen species in U2OS cancer cells; U2OS ROS induction, H2DCF-DA fluorescence; ROS induction (% of piperlongumine), % at 10 µM; 46,000 tested, 2% active; in the data active means ROS induction above about 79%, passing the limit was not always enough
A number is an active result; i = inactive.

SMILES	U2OS ROS induce
Cc1cc(C)c(S(=O)(=O)N2CCc3ccccc32)c(C)c1	105
O=C(CSc1ccccn1)NCC(=O)c1ccccc1	i
CCc1nc(SCC(=O)C(C)(C)C)c(C#N)cc1C	i
CCc1ccc(NC(=S)Nc2ccccc2C(C)C)cc1	i
COc1ccc(/C=C2/NC(=O)NC2=O)cc1	i
CCn1c(C)nc2c(=O)oc3ccccc3c21	i
Clc1ccc2oc(-c3ccccc3)cc(=NCC3CCCO3)c2c1 (configuration not stated)	i
C[C@@H]1CCCCO[C@@H](CN(C)C(=O)c2ccncc2)[C@@H](C)CN([C@H](C)CO)C(=O)c2cc(NC(=O)c3ccncc3)ccc2O1	i
O=C(N/N=C/c1cc(F)ccc1O)c1ccccn1	i
COC(=O)c1c(C)oc2ccc(N(C(C)=O)S(=O)(=O)c3ccc4ccccc4c3)cc12	i
COC(=O)COc1cccc(NC(=O)c2ccccc2F)c1	i
Cc1ccc(S(=O)(=O)Nc2ccc3c(c2)C(=O)N([C@H](C)CO)C[C@H](C)[C@@H](CN(C)C(=O)Nc2ccc(C(F)(F)F)cc2)OCCCC[C@@H](C)O3)cc1	i
Cc1ccccc1N/C(=N\S(=O)(=O)c1ccccc1)c1ccccc1	i
CCCc1c(C(=O)NC2CCN(C(=O)OCC)CC2)cnn1-c1ccccc1	i
N#Cc1c(N)nc(SCC(=O)c2ccc3ccccc3c2)c(C#N)c1-c1cccc(F)c1	i
Cc1ccc2[nH]c3c(N(C)C)ncnc3c2c1	i
S=C(NCCc1ccccc1)NCCc1c[nH]c2ccccc12	i
COc1cccc(-c2cnc3c(c2)C(=O)N([C@H](C)CO)C[C@H](C)[C@H](CN(C)C(=O)Nc2ccc(F)cc2)O3)c1	i
O=C(NCc1ccccn1)c1cc2nc(-c3ccccc3)cc(-c3ccccc3)n2n1	141
C[C@@H]1CCCCO[C@@H](CN(C)Cc2ccc(C(=O)O)cc2)[C@@H](C)CN([C@H](C)CO)C(=O)c2cc(NC(=O)CCC(F)(F)F)ccc2O1	i
CS(=O)(=O)/C(C#N)=C/c1cccn1-c1ccc(OC(F)(F)F)cc1	i
Cn1c(=N)n(CCCOc2ccc(F)cc2)c2ccccc21	i
COc1ccc(C2NC(c3ccc(OC)cc3)C(C)C(O)(Cc3ccccc3)C2C)cc1 (configuration not stated)	i
O=CNC1c2ccccc2Oc2ccccc21	i
C[C@H](CO)N1C[C@H](C)[C@H](CN(C)C(=O)Nc2cccc3ccccc23)Oc2ncc(-c3cccc(F)c3)cc2C1=O	i
SMILES	U2OS ROS induce
COc1ccc(-c2n[nH]c(=S)n2-c2ccccc2)cc1OC	i
COC(CNC(=O)Cn1ncc2c(=O)oc3ccccc3c21)OC	i
Cc1cc(C)c(OCC(=O)Nc2cccc(NC(=O)c3ccco3)c2)c(Br)c1	176
O=C1O[C@H](c2ccccc2)[C@H](c2ccccc2)N2[C@H]1[C@@H](C(=O)O)[C@]1(C(=O)Nc3ccccc31)[C@H]2c1ccc(OCCO)cc1	i
O=C(CN1C(=O)CCc2ccccc21)NCCc1ccccc1	i
Cc1ccc(NC(=O)CC(NCC2CCCO2)C(=O)O)cc1 (configuration not stated)	i
COc1ccc(S(=O)(=O)Nc2cccc3c2O[C@H](CN(C)Cc2ccc(-c4ccccc4)cc2)[C@H](C)CN([C@H](C)CO)C3=O)cc1	96
O=C(Nc1ccc(Cl)cc1)N1CCC(C(c2ccccc2)c2ccccc2)CC1	i
COc1cc2cc(C)nc(Cc3cccc4ccccc34)c2cc1OC	i
C[C@@H]1CN([C@H](C)CO)C(=O)c2cccc(NS(=O)(=O)c3cn(C)cn3)c2O[C@H]1CN(C)Cc1ccc(Cl)c(Cl)c1	i
CC1(C)Cc2nc(-c3ccccc3)nc(SCC(=O)Nc3ccc(Br)cc3)c2CO1	113
Cc1ccccc1OCC(=O)Nc1ccccc1NC(=O)c1ccco1	i
C=CCNC(=O)CCN1C(=O)COc2ccccc21	i
C[C@@H]1CN([C@H](C)CO)C(=O)c2cccc(NC(=O)Nc3ccc(C(F)(F)F)cc3)c2O[C@@H]1CN(C)C(=O)Nc1ccc2c(c1)OCO2	94
COc1ccc(C(=O)Nc2ccccc2C(=O)NC(C(=O)O)C(C)C)cc1 (configuration not stated)	i
CC(C)OC(=O)C(C)Oc1ccc2c(-c3ccccc3)cc(=O)oc2c1 (configuration not stated)	i
COc1cc(O)cc2c1C(=O)OC(C)C2 (configuration not stated)	i
O=C(CCN1N=C(c2ccccc2)CCC1=O)Nc1cccc(C(F)(F)F)c1	i
CCOC(=O)c1cc(-c2ccnn2S(=O)(=O)c2cccc(C(F)(F)F)c2)on1	184
CCOc1ccc(C2=NCCNC3=C2C(c2ccccc2)N(c2ccccc2)C3=O)cc1 (configuration not stated)	i
CC1=NN(C(=O)CSc2nc3ccccc3s2)C(C)(O)C1 (configuration not stated)	i
COc1ccc(S(=O)(=O)N(C)C[C@H]2OCCCC[C@@H](C)Oc3ccc(NS(=O)(=O)c4c(C)noc4C)cc3C(=O)N([C@H](C)CO)C[C@@H]2C)cc1	i
O=c1cc(-c2ccccc2)oc2cccc(O)c12	i
Cc1ccc(C(=O)NCCc2nnc3ccc(SCC(=O)NC4CCCCC4)nn23)cc1	i
C[C@@H]1CCCCO[C@H](CN(C)C(=O)Nc2ccccc2)[C@@H](C)CN([C@H](C)CO)C(=O)c2cc(NC(=O)Nc3ccc4c(c3)OCO4)ccc2O1	i
SMILES	U2OS ROS induce
C[C@H](CO)N1C[C@H](C)[C@H](CN(C)C(=O)Nc2cccc3ccccc23)Oc2ncc(-c3cccc(C(F)(F)F)c3)cc2C1=O	109
C[C@@H]1CCCCO[C@H](CN(C)Cc2ccncc2)[C@@H](C)CN([C@H](C)CO)C(=O)c2cc(NC(=O)c3ccncc3)ccc2O1	i
CCCc1cc(-n2cnc3ccccc32)n2c(nc3ccccc32)c1C#N	i
N#CCSc1nc2nccnc2c(=O)n1CCc1ccccc1	i
CCc1ccc2c(c1)=C(c1sc(N)nc1O)C(=O)N=2	i
COc1ccc(-c2noc(CC(=O)O)c2-c2ccc(OC)cc2)cc1	i
Cc1ccc(N(C(=O)c2ccccc2C)S(=O)(=O)c2ccc(Cl)cc2)cc1	i
C[C@@H]1CN([C@H](C)CO)C(=O)Cc2cc(NC(=O)NC3CCCCC3)ccc2O[C@@H]1CN(C)Cc1ccc(-c2ccccc2)cc1	98
COCCOC(=O)N1C(=O)[C@@]2(c3ccccc31)[C@H](C(=O)N1CCN(c3ncccn3)CC1)[C@H]1C(=O)O[C@H](c3ccccc3)[C@H](c3ccccc3)N1[C@@H]2c1ccc(OCCO)cc1	105
C[C@@H]1CCCCO[C@@H](CN(C)Cc2ccc(C(F)(F)F)cc2)[C@@H](C)CN([C@H](C)CO)C(=O)c2cc(NC(=O)CCC(F)(F)F)ccc2O1	155
C[C@H](CO)N1C[C@H](C)[C@H](CN(C)Cc2ccccc2)Oc2ccc(NC(=O)NC3CCCCC3)cc2CC1=O	i
CCOc1ccccc1CN1C(=O)c2ccccc2C1C(=O)NCCCN1C(C)CCCC1C (configuration not stated)	i
C[C@@H]1CN([C@@H](C)CO)C(=O)CCCn2nncc2CO[C@@H]1CN(C)C(=O)Nc1ccc(C(C)(C)C)cc1	114
O=c1cc(-c2ccccc2)oc2cc(O)cc(O)c12	i
CC(C)(C)c1ccc2c(c1)c1c3n2CCN(CCC#N)C3CCC1 (configuration not stated)	i
C[C@@H]1C[C@@H]2O[C@H]2/C=C/C=C\C(=O)Cc2c(Cl)c(O)cc(O)c2C(=O)O1	140

Screening data (PubChem)
